From PubChem BioAssay (NCI)
This is part of a sample that, as a whole, favours compounds with a hit. Of some 83,000 tested, about 20% had one in any assay.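 Plates (96-well) were seeded with cells, treated with compound at one concentration, and incubated for 48 hours before percent growth was determined.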 Activity calls are given as the source filed them. Rule for the calls: active = growth percent below 10; inactive = the rest.

What follows are compounds tested on NCI-H23 lung (assay: NCI-60 one-dose screen, 48 h (100 = growth as untreated, 0 = no growth, -100 = all killed)). Conditions: 10 µM.

Row | SMILES | growth
1 | COc1ccc(N=Nc2cc(OC)c(OC)c(OC)c2)cc1 | 77.3% (inactive)
2 | COc1cc2cc(Oc3ccc(NC(=O)Nc4ccc(Cl)c(C(F)(F)F)c4)cc3)c(C)nc2cc1OC | 3.46% (active)
3 | COc1cccc(-c2nc3sccn3c2-c2cccc(S(C)(=O)=O)c2)c1 | 85.4% (inactive)
4 | COc1cc(-c2nn(-c3cccc(NC(=O)CCN4CCN(Cc5ccccc5)CC4)c3)cc2-c2ccncc2)ccc1Cl | 20.8% (inactive)
5 | O=C(O)c1cc([N+](=O)[O-])ccc1Oc1ccccc1 | 101% (inactive)
6 | CCN(CC)CCCC(C)N=C(C1=C(C(=NC(C)CCCN(CC)CC)c2cccc(OC)c2)C(=O)NC1=O)c1cccc(OC)c1 (centres undefined) | -18.4% (active)
7 | O=[N+]([O-])c1cc(Cl)cc(Cl)c1O | 97.7% (inactive)
8 | O=C(CN1CCN(C(=O)c2ccccc2)CC1)Nc1ccccc1SCc1ccccc1 | 79% (inactive)
9 | CC(=O)Oc1cc(OC(C)=O)c2ccccc2c1OC(C)=O | 70.8% (inactive)
10 | CCOC(=O)c1cc(C(=O)c2ccc(F)cc2F)n2ccccc12 | 101% (inactive)
11 | CN1CCN(CCCn2c(=O)c3sc4ncccc4c3n3nnc(-c4ccccc4)c23)CC1 | 77.3% (inactive)
12 | O=C(CCl)Nc1ccc(Cc2ccc(NC(=O)CCl)cc2)cc1 | -10.4% (active)
13 | COc1cc(/C=C2\CCCC3=C2N=C2SC(C)=CN2C3c2cc(OC)c(OC)c(OC)c2)cc(OC)c1OC (centres undefined) | -30.4% (active)
14 | Oc1cccc(-c2nc3sccn3c2-c2ccncn2)c1 | 92.1% (inactive)

The compounds below were run on NCI-H226 lung in the same assay as above. Conditions: 10 µM.

Row | SMILES | growth
15 | NS(=O)(=O)Oc1ccc(-c2ccc3sccc3c2)cc1 | 88.1% (inactive)
16 | C=C(C)[C@@H]1CC[C@]2(COCCC#N)CC[C@]3(C)[C@H](CC[C@@H]4[C@@]5(C)Cc6c([nH]c7ccccc67)C(C)(C)[C@@H]5CC[C@]43C)[C@@H]12 | 94.5% (inactive)
17 | O=S(=O)(Oc1ccc(-c2ccc3sccc3c2)cc1)c1ccc(F)cc1 | 94.5% (inactive)
18 | Cc1nn(-c2ccccc2)c2nc(Cl)c(C=O)c(-c3ccccc3)c12 | 93.3% (inactive)
19 | Cc1ccc(S(=O)(=O)N/N=C2\CCCc3ccccc32)cc1 | 90.9% (inactive)
20 | COc1ccc(-c2cc(-c3ccc(OC)c(OC)c3)nc(SCCCC(=O)NO)n2)cc1 | -15.3% (active)
21 | CC(C)C[C@H](NC(=O)Cn1cccc(CNC(=O)c2ccccc2)c1=O)B(O)O | -66% (active)
22 | CC[C@@H](C(=O)[C@@H](C)[C@@H](O)[C@H](C)[C@@H]1O[C@@H]([C@@H](CC)C(=O)O)CC[C@@H]1C)C1O[C@]2(C=CC(=O)[C@]3(CC[C@@](C)([C@H]4CC[C@](O)(CC)[C@H](C)O4)O3)O2)[C@H](C)C[C@@H]1C (some centres undefined) | 28.3% (inactive)
23 | CCOC(=O)/C(=C(\C)N)C1CC(=O)NC1=O (centres undefined) | 97.3% (inactive)
24 | COc1cc(-c2nn(-c3cccc(NC(=O)CCNc4ccc(N5CCOCC5)cc4)c3)cc2-c2ccncc2)ccc1Cl | 25.9% (inactive)
25 | CC(=O)N[C@H](C(=O)N[C@@H](CCCNC(=N)N)C(=O)N[C@@H](CCCCN)C(=O)N[C@@H](CCCNC(=N)N)C(=O)N[C@]1(C)CCCCCC/C=C\CCC[C@@](C)(C(=O)N[C@@H](CCCNC(=N)N)C(=O)N[C@@H](CCC(=O)O)C(=O)N[C@@H](CC(C)C)C(=O)N[C@H](C(=O)N[C@@H](CCC(=O)O)C(N)=O)C(C)C)NC(=O)[C@H](CCC(N)=O)NC(=O)[C@H](CC(C)C)NC(=O)[C@H](CC(C)C)NC(=O)[C@H](CCCNC(=N)N)NC(=O)[C@H](CCCNC(=N)N)NC(=O)[C@H](CC(C)C)NC1=O)C(C)C | 9.55% (active)
26 | O=C1c2ccccc2C(=O)c2c1ccc1c(=O)n(-c3ccccc3C(F)(F)F)nnc21 | 35.9% (inactive)
27 | Cc1c(Cl)cccc1NC(=O)CCCl | 95.3% (inactive)
28 | COc1cc(-c2csc(NC(=O)Nc3cc(C(F)(F)F)cc(C(F)(F)F)c3)n2)cc(OC)c1OC | 24.8% (inactive)
29 | Nc1ccn(Cc2nnc(CCC(=O)c3nc4ccccc4[nH]3)o2)c(=O)n1 | 73.7% (inactive)
30 | O=C1C=C(Nc2cccc(Br)c2)c2ccccc2C1=O | 91.3% (inactive)
31 | COc1cccc(N=Nc2cccc(OC)c2)c1 | 90.5% (inactive)
32 | C=CCN(CC=C)C(=O)[C@H](CC)[C@@H]1CC[C@@H](C)[C@@H]([C@H](C)[C@@H](O)[C@@H](C)C(=O)[C@H](CC)C2O[C@]3(C=C[C@@H](O)[C@]4(CC[C@@](C)([C@H]5CC[C@](O)(CC)[C@H](C)O5)O4)O3)[C@H](C)C[C@@H]2C)O1 (some centres undefined) | -0.687% (active)
33 | O=C1/C=C/[C@@H](O)[C@@H]2C[C@@H](O)C[C@H]2/C=C/CCC[C@@H](C(F)(F)F)O1 | 59.9% (inactive)
34 | CC[C@@H](C(=O)[C@@H](C)[C@@H](O)[C@H](C)[C@@H]1O[C@@H]([C@@H](CC)C(=O)N(CC)CC)CC[C@@H]1C)C1O[C@]2(C=CC(=O)[C@]3(CC[C@@](C)([C@H]4CC[C@](O)(CC)[C@H](C)O4)O3)O2)[C@H](C)C[C@@H]1C (some centres undefined) | 13.4% (inactive)

Row | SMILES | growth
35 | O=S(=O)(O)c1ccc(Cl)cc1 | 97.3% (inactive)
36 | CCN(CC)CCOc1cccc2c1C(=O)c1ccccc1C2=O | 93.8% (inactive)
37 | CC[C@@H]1NC(=O)[C@H]([C@H](O)[C@H](C)C/C=C/c2ccc(CN3C(=O)CCCC3=O)cc2)N(C)C(=O)[C@H](C(C)C)N(C)C(=O)[C@H](CC(C)C)N(C)C(=O)[C@H](CC(C)C)N(C)C(=O)[C@@H](C)NC(=O)[C@H](C)NC(=O)[C@H](CC(C)C)N(C)C(=O)[C@H](C(C)C)NC(=O)[C@H](CC(C)C)N(C)C(=O)CN(C)C1=O | -22.8% (active)
38 | O=C(Nc1ccc(NS(=O)(=O)c2ccc(F)cc2)cc1)C12CC3CC(CC(C3)C1)C2 | 92% (inactive)
39 | C/C(=N\O)c1ccc(NC(=O)CSc2nnc(-c3ccccc3)n2-c2ccccc2)cc1 | 72.4% (inactive)
40 | CC(=O)Nc1ccc2c(c1)C(=O)c1cccc(C(=O)O)c1-2 | 95.5% (inactive)
41 | COc1ccc(N=Nc2cc(OC)c(OC)c(OC)c2)cc1 | 92.4% (inactive)
42 | COc1cc2cc(Oc3ccc(NC(=O)Nc4ccc(Cl)c(C(F)(F)F)c4)cc3)c(C)nc2cc1OC | 4.49% (active)
43 | COc1cccc(-c2nc3sccn3c2-c2cccc(S(C)(=O)=O)c2)c1 | 90.1% (inactive)
44 | COc1cc(-c2nn(-c3cccc(NC(=O)CCN4CCN(Cc5ccccc5)CC4)c3)cc2-c2ccncc2)ccc1Cl | 54% (inactive)
45 | O=C(O)c1cc([N+](=O)[O-])ccc1Oc1ccccc1 | 98.6% (inactive)
46 | CCN(CC)CCCC(C)N=C(C1=C(C(=NC(C)CCCN(CC)CC)c2cccc(OC)c2)C(=O)NC1=O)c1cccc(OC)c1 (centres undefined) | -43.4% (active)
47 | O=[N+]([O-])c1cc(Cl)cc(Cl)c1O | 101% (inactive)
48 | O=C(CN1CCN(C(=O)c2ccccc2)CC1)Nc1ccccc1SCc1ccccc1 | 81.5% (inactive)
49 | CC(=O)Oc1cc(OC(C)=O)c2ccccc2c1OC(C)=O | 88.4% (inactive)
50 | CCOC(=O)c1cc(C(=O)c2ccc(F)cc2F)n2ccccc12 | 88.2% (inactive)
51 | CN1CCN(CCCn2c(=O)c3sc4ncccc4c3n3nnc(-c4ccccc4)c23)CC1 | 108% (inactive)
52 | O=C(CCl)Nc1ccc(Cc2ccc(NC(=O)CCl)cc2)cc1 | -16.2% (active)
53 | COc1cc(/C=C2\CCCC3=C2N=C2SC(C)=CN2C3c2cc(OC)c(OC)c(OC)c2)cc(OC)c1OC (centres undefined) | -56.7% (active)
54 | Oc1cccc(-c2nc3sccn3c2-c2ccncn2)c1 | 94.4% (inactive)
